{
  "source": "PubChem BioAssay AID651791",
  "about": "(National Center for Advancing Translational Sciences (NCATS), 2012)",
  "note": "Results filed as inconclusive are left out. Active and inactive are the calls of the source. The call rests on the fitted dose curve; in most records, active means well fitted inhibition curve with a large enough effect; inconclusive means small, poorly fitted or top-dose-only effect; inactive means no such curve, though single readings can be large or run the other way. Potency means the concentration at half of the fitted maximal effect.",
  "data": [
    {"experiment": "InCell qHTS Assay for Inhibitors of the mTORC1 Signaling Pathway in MEF (Tsc2-/-, p53-/-) Cells: Hit Validation;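 further: phospho-S6 Ser235/236 signal normalized to propidium iodide cell count per well; nearly all actives have a fitted effect of over 75% in size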", "conditions": "phospho-rpS6 immunofluorescence, 24 h; activity change, negative = inhibition: at 38.3 µM (top of the series)", "units": {"activity change, negative = inhibition": "%"}, "values": [
      {"smiles": "Cc1oc2ccc(O)c(CN3CCCC(C)C3)c2c1C(=O)Nc1ccccc1", "note": "(configuration not stated)", "activity change, negative = inhibition": -29.6},
      {"smiles": "Cc1cccc(C(=O)Nc2c3c(nn2-c2ccc(Cl)cc2)CS(=O)(=O)C3)c1", "activity change, negative = inhibition": -100},
      {"smiles": "CCOC(=O)Cn1c(=O)c2c(nc(N3CCOCC3)n2Cc2ccccc2)n(C)c1=O", "Potency": "11.7 µM (active)"},
      {"smiles": "Cc1ccc(OCC(O)Cn2c(=N)n(CCN3CCCCC3)c3ccccc32)cc1", "note": "(configuration not stated)", "Potency": "16.5 µM (active)"},
      {"smiles": "COc1ccc(S(=O)(=O)NCCc2sc3nc(-c4ccc(C)cc4)nn3c2C)cc1F", "activity change, negative = inhibition": -100},
      {"smiles": "Cc1cccc(-c2nc3c(cnn3-c3ccccc3)c(=O)n2-c2ccc(Br)cc2)c1", "activity change, negative = inhibition": -100},
      {"smiles": "CC(=O)Nc1ccc(NC(=O)c2nc(S(=O)(=O)Cc3ccc(F)cc3)ncc2Cl)cc1", "Potency": "3.29 µM (active)"},
      {"smiles": "CCSc1oc(-c2ccc(F)cc2)nc1S(=O)(=O)c1ccc(C)cc1", "activity change, negative = inhibition": -100},
      {"smiles": "COc1cc(C(=O)CC2(O)C(=O)N(Cc3ccccc3Cl)c3ccccc32)cc(OC)c1OC", "note": "(configuration not stated)", "activity change, negative = inhibition": -3.93},
      {"smiles": "CCOc1cc(CNc2ccc(O)cc2)ccc1OCc1ccc(Cl)cc1", "activity change, negative = inhibition": -100},
      {"smiles": "COc1ccc(Oc2nc3c(C)cccn3c(=O)c2/C=C(\\C#N)c2nc3ccccc3[nH]2)cc1", "activity change, negative = inhibition": -100},
      {"smiles": "CCS(=O)(=O)c1ncc(Cl)c(C(=O)NCc2ccccc2)n1", "Potency": "10.4 µM (active)"},
      {"smiles": "CCCCS(=O)(=O)c1oc(-c2ccc(F)cc2)nc1S(=O)(=O)c1ccccc1", "Potency": "2.07 µM (active)"},
      {"smiles": "FC(F)(F)c1cccc(Nc2c3c(nc4ccc(Cl)cc24)CCC3)c1", "activity change, negative = inhibition": -100},
      {"smiles": "CCC1CN(C(=O)NCc2ccc(F)cc2)c2cc(C)ccc2O1", "note": "(configuration not stated)", "activity change, negative = inhibition": -100},
      {"smiles": "COc1cc(C(=O)N(CCCN(C)C)c2nc3c(OC)cccc3s2)cc(OC)c1OC", "activity change, negative = inhibition": -100},
      {"smiles": "CCCc1oc2ccc(NS(=O)(=O)c3ccc(OCC)cc3)cc2c1C(=O)OCC", "activity change, negative = inhibition": -100},
      {"smiles": "O=C(CS(=O)(=O)c1cccc2nsnc12)NCc1ccc(Cl)cc1", "activity change, negative = inhibition": -100},
      {"smiles": "Cc1cc(C)c(NC(=O)Cn2c(=O)n(Cc3ccc(C(=O)NCc4ccc5c(c4)OCO5)cc3)c(=O)c3ccccc32)c(C)c1", "Potency": "3.29 µM (active)"},
      {"smiles": "CCOC(=O)C1CCN(C(=O)CSc2c3c(nc4ccc(Cl)cc24)CCCC3)CC1", "activity change, negative = inhibition": -100},
      {"smiles": "CCOC(=O)c1cnc2ccc(OCC)cc2c1NCCc1ccc(OC)c(OC)c1", "activity change, negative = inhibition": -100},
      {"smiles": "Cc1c(Cl)cccc1NC(=O)c1oc2ccc(S(=O)(=O)N3CCC4(CC3)OCCO4)cc2c1C", "activity change, negative = inhibition": -22.5},
      {"smiles": "CCOc1ccccc1NS(=O)(=O)c1ccc(-c2cnc(C3CC3)o2)cc1", "activity change, negative = inhibition": -100},
      {"smiles": "CCOC(=O)c1cnc2c(ccc3ccccc32)c1Nc1ccc(OC)cc1OC", "activity change, negative = inhibition": -100},
      {"smiles": "CCN(CC)CC(C)CNC(=O)c1cc(-c2ccc(Br)s2)nc2ccccc12", "note": "(configuration not stated)", "activity change, negative = inhibition": -14.3},
      {"smiles": "CCOC(=O)c1ccc(N2C(=O)c3n[nH]c(-c4cccs4)c3C2c2cccc(F)c2)cc1", "note": "(configuration not stated)", "activity change, negative = inhibition": -100},
      {"smiles": "Nc1c(C(=O)NCc2ccccc2)nnn1Cc1cccc(Br)c1", "activity change, negative = inhibition": -100},
      {"smiles": "Cc1c(C2=CCN(S(=O)(=O)c3ccc(Br)cc3)CC2)c2ccccc2n1CC(=O)N1CCCC1", "activity change, negative = inhibition": -100},
      {"smiles": "C#CC(C)(CC)NC(=O)Cn1nnc(-c2ccc(OCc3c(F)cccc3Cl)cc2)n1", "note": "(configuration not stated)", "activity change, negative = inhibition": -100},
      {"smiles": "CCc1ccc(CN(Cc2ccco2)C(=O)c2cc(-c3ccc(C)c(F)c3)on2)cc1", "activity change, negative = inhibition": -100},
      {"smiles": "O=C(CSc1cn(CC(=O)N2CCCC2)c2ccccc12)Nc1ccc(Cl)cc1", "activity change, negative = inhibition": -100},
      {"smiles": "CCCS(=O)(=O)c1ncc(Cl)c(C(=O)Nc2c(C(=O)Nc3ccccc3)oc3ccccc23)n1", "Potency": "2.33 µM (active)"},
      {"smiles": "CCS(=O)(=O)c1ncc(Cl)c(C(=O)N(Cc2ccccc2)c2ccc(OC)cc2)n1", "Potency": "2.93 µM (active)"},
      {"smiles": "CCCCN(C)C(=O)CSc1c2c(nc3ccc(Cl)cc13)CCCC2", "activity change, negative = inhibition": -100},
      {"smiles": "CCOC(=O)CSc1nc2cc3c(cc2c(=O)n1CCCCCC(=O)NCc1ccc2c(c1)OCO2)OCO3", "activity change, negative = inhibition": -100},
      {"smiles": "COc1ccccc1C1C=C(c2ccc(Cl)cc2)Nc2nc(-c3ccc(Cl)cc3)nn21", "note": "(configuration not stated)", "activity change, negative = inhibition": -100},
      {"smiles": "Cc1cccc(NC(=O)c2c(N)sc3c2CCC(C)C3)c1", "note": "(configuration not stated)", "activity change, negative = inhibition": -100}
    ]}
  ]
}
